± gives the standard deviation of the averaged measurements.
tested on: HCC1569; test: cell number relative to DMSO (% of DMSO); higher = more cells (less growth inhibition / toxicity); details: concentration: 10 µM; 24 h
Procedure, shortened: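 Cell number or H1.0 nuclear intensity appears as percent of the plate control, based on the median of replicates. Measurements came from HCC1569 and TDF cells exposed in triplicate to compounds at 10 µM for 24 h at 37 °C, then imaged in six fields per well at ×10. Positional effects were smoothed out of HCC1569 values.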
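Also: TDF denotes transformed human dermal fibroblasts of mesenchymal origin.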

In order of falling cell number:
1. O=c1[nH]c2cc(Cl)ccc2c(O)c1-c1cccc(Oc2ccccc2)c1  108
2. CCCCCC=CCC=CCC=CC=CC1CCCC(=O)O1 (racemic)  106
3. CN(C)CCOC(c1ccccc1)c1ccccc1.Cl [Diphenhydramine.HCl]  106
4. CCCCCCCCCCCCC(=O)O [Tridecanoic acid]  105
5. O=C(O)Cc1ccc(O)c(O)c1 [3,4-Dihydroxyphenylacetic acid]  104
6. CCCCCCCCCCCCCCCC(O)C(CO)NC(C)=O (centres undefined) [C2 Dihydroceramide]  104
7. Br.COc1ccccc1N1CCN(CCCCN2C(=O)c3ccccc3C2=O)CC1 [NAN-190 hydrobromide]  104
8. CC(C)Cc1ccc(C(C)C(=O)O)cc1 (racemic)  103
9. CN(C)CCCSc1ccccc1NC(=O)C=Cc1ccccc1 [Cinanserin]  103
10. C[N+](C)(C)CCOC(N)=O [Carbamylcholine]  103
11. CN1CCCC1c1cccnc1.Cc1ccc(C(=O)OC(C(=O)O)C(OC(=O)c2ccc(C)cc2)C(=O)O)cc1 (stereo not drawn) [(+)-Nicotine (+)-di-p-toluoyl tartrate]  102
12. CC(C)NCC(O)c1cc(O)cc(O)c1.CC(C)NCC(O)c1cc(O)cc(O)c1.O=S(=O)(O)O (centres undefined) [Metaproterenol hemisulfate]  102
13. O=C(Nc1cccc(C(=O)Nc2ccc(S(=O)(=O)[O-])c3cc(S(=O)(=O)[O-])cc(S(=O)(=O)[O-])c23)c1)Nc1cccc(C(=O)Nc2ccc(S(=O)(=O)[O-])c3cc(S(=O)(=O)[O-])cc(S(=O)(=O)[O-])c23)c1.[Na+].[Na+].[Na+].[Na+].[Na+].[Na+]  102
14. O=C(O)CCCCCCCC(=O)O [Azelaic acid]  102
15. COc1c(N2CCNC(C)C2)c(F)cc2c(=O)c(C(=O)O)cn(C3CC3)c12 (centres undefined) [Gatifloxacin]  101
16. CC(C(O)c1ccc(O)cc1)N1CCC(Cc2ccccc2)CC1.CC(C(O)c1ccc(O)cc1)N1CCC(Cc2ccccc2)CC1.O=C(O)C(O)C(O)C(=O)O (centres undefined) [Ifenprodil tartrate]  101
17. O=C1CC(c2ccc(O)cc2)Oc2cc(OC3OC(CO)C(O)C(O)C3O)cc(O)c21 (centres undefined) [Narigenin-7-O-glucoside]  101
18. COc1ccccc1N1CCN(CCCNc2cc(=O)n(C)c(=O)n2C)CC1.Cl [Urapidil hydrochloride]  101
19. [Cl-].[Li+] [Lithium Chloride]  101
20. CC(C)Nc1cccnc1N1CCN(C(=O)c2cc3cc(NS(C)(=O)=O)ccc3[nH]2)CC1.CS(=O)(=O)O [Delavirdine mesylate]  101
21. c1ccc(-c2n[nH]c3c2oc2ccccc23)cc1  101
22. CC1CC2C3CCC4=CC(=O)C=CC4(C)C3(F)C(O)CC2(C)C1(O)C(=O)CO (centres undefined) [Dexamethasone]  100
23. NS(=O)(=O)c1cc2c(cc1Cl)NC(C1CC3C=CC1C3)NS2(=O)=O (centres undefined) [Cyclothiazide]  100
24. CCN(CC)CCOC(=O)C1(C2CCCCC2)CCCCC1.Cl [Dicyclomine hydrochloride]  100
25. COc1ccc(CC(=O)NC(N=C(NC#N)Nc2cccc3ncccc23)C(C)(C)C)cc1OC (centres undefined)  99.9
26. Clc1ccc(CON=C(Cn2ccnc2)c2ccc(Cl)cc2Cl)c(Cl)c1 [Oxiconazole]  99.8
27. Cl.c1ccc(C2CN3CCSC3=N2)cc1 (centres undefined) [Tetramisole hydrochloride]  99.8
28. COCCc1ccc(OCC(O)CNC(C)C)cc1.COCCc1ccc(OCC(O)CNC(C)C)cc1.O=C(O)C(O)C(O)C(=O)O (racemic)  99.5
29. Cc1ccc(Cl)c(Nc2ccccc2C(=O)[O-])c1Cl.[Na+] [sodium 2-(2,6-dichloro-3-methylanilino)benzoate]  99.4
30. CCCCCCCCCCCCCCCCn1cc[n+](Cc2ccccc2)c1C.[I-]  99.1
31. O=C(OC1CC2CC3CC(C1)N2CC3=O)c1c[nH]c2ccccc12 (centres undefined) [Dolasetron]  99.1
32. CCCCCC(O)C=CC1C=CC(=O)C1CCCCCCC(=O)O (centres undefined) [Prostaglandin A1]  97 ± 5.2
33. C1COC(NC(C2CC2)C2CC2)=N1 [Rilmenidine hemifumarate]  95.7
34. OC1c2ccccc2N=C2CCCN21 (centres undefined) [Peganole]  95
35. O=C(C=Cc1ccc(O)cc1)CC(=O)C=Cc1ccc(O)cc1 [Bis demethoxycurcumin]  83.7
36. COC1C=CC=C(C)C(=O)NC2=CC(=O)C=C(C2=O)C(OC)C(C)CC(OC)C(OC)C(C)C=C(C)C1OC(N)=O (centres undefined) [Herbimycin A, Streptomyces sp.]  62.4
37. Cn1c(=O)c(-c2c(Cl)cccc2Cl)cc2cnc(Nc3ccc(N4CCOCC4)cc3)nc21  52.7
38. CC(=O)Oc1ccccc1C(=O)Oc1ccc(CO[N+](=O)[O-])cc1 [4-[(nitrooxy)methyl]phenyl 2-(acetyloxy)benzoate]  50.1
39. Cc1ccc(NC2=CC(=O)c3sc(C)nc3C2=O)cc1 [Cdk4 Inhibitor III]  26.6
